Source: PubChem
Most compounds without a hit are left out; they make up all but 21% or so of the library.
Pf growth 96h: P. falciparum growth inhibition at 96 hours; 6.9% of 320,000 active; P. falciparum luciferase reporter growth, 96 h; Potency, µM (titrated, usually from 28.7 µM), for inactives: at the highest dose activity change, negative = inhibition, hits mostly inhibitors; also: potency is read from the fitted curve at half-maximal effect; % is scaled to controls: 0 for no effect and ±100 for the full control effect
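Compounds incubated with erythrocytes infected by luciferase-expressing P. falciparum (2% hematocrit, 0.05% parasitemia final) for 96 hours, 37 C in 5% CO2. Growth inhibition scored as decreased luciferase luminescence.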
FBPA Giardia inh: inhibitors of Giardia lamblia fructose-1,6-bisphosphate aldolase; Potency, µM (top dose mostly 59.6 µM), for inactives: at the highest dose activity, negative = inhibition, usual class: inhibitors; AID 2451; 0.71% of 290,000 active; purified Giardia FBPA; A8B2U2; also: potency is read from the fitted curve at half-maximal effect; % is scaled to controls: 0 for no effect and ±100 for the full control effect; nearly all actives have a fitted effect of over 55% in size
Target sequence (A8B2U2 whole entry, looked up): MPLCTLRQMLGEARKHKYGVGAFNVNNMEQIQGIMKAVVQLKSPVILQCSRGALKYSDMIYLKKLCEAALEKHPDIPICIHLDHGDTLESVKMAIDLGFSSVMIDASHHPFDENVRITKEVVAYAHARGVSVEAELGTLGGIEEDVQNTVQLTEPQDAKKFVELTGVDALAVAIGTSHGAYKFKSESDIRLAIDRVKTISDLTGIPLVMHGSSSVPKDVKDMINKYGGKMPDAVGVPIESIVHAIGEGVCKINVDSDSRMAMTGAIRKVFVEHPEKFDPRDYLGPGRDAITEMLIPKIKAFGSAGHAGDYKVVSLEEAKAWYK
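Giardia FBPA (40 nM reagent) was preincubated 10 min at RT with compound (up to 57.5 uM final), then substrate plus GAPDH/TPI/NAD/arsenate coupling system with diaphorase/resazurin was added; resorufin fluorescence (525/598 nm) was read after 20 min.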
NS1 inh: inhibitors of influenza NS1 protein function. Potency, µM (titrated, usually from 46.1 µM), for inactives: at the highest dose activity, positive = more growth. 0.4% of 270,000 active. AID 2326; calls by dose curve; also: potency is read from the fitted curve at half-maximal effect; actives are rising curves; nearly all actives have a fitted effect of over 50% in size
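S. cerevisiae expressing influenza A NS1, grown in glucose, washed, then diluted 1:100 into pH 6.0 -URA galactose medium with 23 nl compound. Growth recovery read as OD600; NS1-free strain serves as control.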
Pf growth 48h: inhibits P. falciparum growth in the first generation, 48 h; P. falciparum luciferase growth in erythrocytes, 48 h; Potency, µM (doses to about 28.7 µM), for inactives: at the highest dose activity change, negative = inhibition, actives largely listed as inhibitors; 5.9% of 310,000 active; also: potency is read from the fitted curve at half-maximal effect; % is scaled to controls: 0 for no effect and ±100 for the full control effect
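Parasite viability was followed by luminescence of a genomically integrated firefly luciferase. Cultures held 0.1% parasitemia at 2% hematocrit (final), incubated under 5% CO2 at 37 C.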
Shiga inhibitor: Shiga toxin inhibition. Vero cells, Shiga toxin protein synthesis inhibition reporter. inhibition, % at 38.7 µM. 9.2% of 290,000 active. AID 2315; in the data active = inhibition mostly above about 28%, no sharp cut-off; inactive = mostly below about 43%; also: 0% is about no effect
Cycloheximide cs: counter-screen hit for Shiga toxin inhibitors, cycloheximide | max response, % | cell reporter, cycloheximide protein synthesis inhibition counterscreen | 12% of 300,000 active | AID 2314; in the data active = max response mostly above about 13%, no sharp cut-off; inactive = mostly below about 14%; also: read at 38.3 µM for the half of the compounds with a filed dose; 0% is about no effect
* marks the source's active call; other numbers are inactive results; i = inactive; ? = inconclusive; / = not tested or not shown; [ ] = another dose, or the depositor's remark. Unless noted, calls follow the shape of the dose curve; as a rule, active = well fitted curve in the direction sought with a large enough effect; inconclusive = small, poorly fitted or top-dose-only effect, or another doubt; inactive = no such curve, though single readings can be large; an effect the other way counts as inactive or inconclusive.

SMILES	Pf growth 96h	FBPA Giardia inh	NS1 inh	Pf growth 48h	Shiga inhibitor	Cycloheximide cs
CCN(CC(=O)NC1CCS(=O)(=O)C1)S(=O)(=O)c1cc(C)ccc1C (stereo unspecified)	13%	/	/	2%	/	/
CC1(C)C2CC=C(/C=N/NC(=O)c3ccc(O)cc3)C1C2 (stereo unspecified)	-15%	0%	2%	-5%	68	15*
COc1cc(C(F)(F)F)c(C(=O)NCc2cccc(Cl)c2)cn1	9%	0%	-3%	33%	-7	-2
Cc1cccc(NC(=O)c2nc[nH]c2C(=O)NCCCCCNC(=O)OC(C)(C)C)c1	?	/	/	2.6µM*	/	/
COc1cccc(C(=O)Nc2ccccc2)c1	/	4%	-145%	102%	64*	35*
Cc1ccc(NC(=O)C2CCN(c3cnccn3)CC2)cc1C	14%	0%	-5%	-13%	-11	-1
CC(=O)Oc1ccccc1/C=C/c1nc2ccccc2c(=O)o1	35%	8%	9%	1.5µM*	-6	4
Cc1ccc(NC(=O)CN2C(=O)NC3(CCc4ccccc43)C2=O)cc1S(=O)(=O)N1CCCCC1 (stereo unspecified)	?	/	/	-29%	/	/
CC(Cc1cccs1)NC(=O)c1cccs1 (stereo unspecified)	144%	-2%	/	41%	74*	33*
Cc1ccccc1CC1(CO)CCCN(C(=O)c2cc(Cl)ccc2F)C1 (stereo unspecified)	20%	?	-37%	2%	16	-5
Cc1cccc(CNc2ccnc(-c3ccccc3CN(C)C)n2)c1	/	-1%	/	/	/	/
COc1cc(/C=N/N=C2/C(=O)Nc3ccccc32)ccc1O	?	-2%	-19%	7%	0	23*
COc1ccc(N=Cc2c(O)c3ccccc3oc2=O)cc1	38%	-5%	2%	11%	61*	32*
O=C(O)[C@@H]1[C@@H](C(=O)O)[C@@]23CCCC2=C2CC[C@@]3(C(=O)O)[C@@]3(C(=O)O)C[C@@]213	/	/	-6%	/	/	/
COc1ccc2[nH]c(C(=O)O)c(CCN3C(=O)c4cccc([N+](=O)[O-])c4C3=O)c2c1	11%	-3%	11%	31%	-3	0
Cc1ccc(Nc2c([N+](=O)[O-])c(=O)n(C)c3ccccc23)cc1	1.7µM*	0%	-5%	-19%	-3	-2
Cc1ccc(-c2c(C)n([O-])c3c([n+]2=O)CCCCC3)o1	100%	9%	5%	42%	12	-4
COCCn1c(SCC(=O)Nc2c(C)n(C)n(-c3ccccc3)c2=O)nc2ccccc2c1=O	-25%	/	/	-14%	/	/
COc1cc(CNCCO)ccc1OCC(=O)Nc1ccc(Br)cc1	/	4%	-3%	?	23	24*
Cc1cc(NC(=O)CCC(=O)N(CC(=O)NC2CCCC2)c2ccc(Cl)cc2)no1	-4%	9%	-15%	?	15	-3
CCOc1ccc(NC(=O)CSCC(=O)O)cc1	/	0%	2%	12%	-16	13
CCOC(=O)c1cccc(NC(=O)c2ccc(N(C)C)cc2)c1	31%	0%	7%	161%	108*	68*
Cc1ccc(S(=O)(=O)n2c3ccccc3c3nnc(C(=O)c4ccccc4)nc32)cc1	/	0%[12.9 µM]	/	/	/	/
COc1cc(/C=N/N=C2/NC(=O)C(Cc3ccc(F)cc3)S2)ccc1O (stereo unspecified)	?	4%	/	65%	84*	34*
CNC(=O)c1ccccc1NC(=O)c1cccc(S(=O)(=O)N2CCCCC2)c1	2.9µM*	-3%	/	?	-15	-1
SMILES	Pf growth 96h	FBPA Giardia inh	NS1 inh	Pf growth 48h	Shiga inhibitor	Cycloheximide cs
O=C(N/N=C1/C[C@@H](O)[C@@H](O)[C@@H]2[C@@H]3C(=O)N(Cc4ccccc4)C(=O)[C@H]3CC[C@@H]12)OCc1ccccc1	/	4%[12.9 µM]	/	/	/	/
O=C(Cc1ccc(Cl)cc1)NN1C(=O)c2ccccc2C1=O	?	4%	7%	-2%	2	-3
CC(C)c1ccc(C(=O)NCCCN2CCOCC2)cc1	14%	4%	2%	32%	60	37*
CN(C)c1ccc(S(=O)(=O)N2CCCCC2)cc1NC(=O)CN1C(=O)NC2(CCCC2)C1=O	?	/	/	13µM*	/	/
CCNC(=S)N/N=C1\C(=O)c2cccc3cccc1c23	/	9%	6%	11%	-25	10
O=C(O)/C=C/c1ccccc1Oc1ccc(Cl)cc1Cl	14%	?	/	?	3	-4
Cc1occc1C(=O)Nc1sc2c(c1C(N)=O)CCCCC2	-7%	-7%	-37%	82%	62*	29*
COc1ccc(CCNC(=O)C(C)n2nc(C)c3c(C)n(-c4ccc(C)cc4)nc3c2=O)c(OC)c1 (stereo unspecified)	3.3µM*	13%	11%	13µM*	-7	10
CCN(CC)S(=O)(=O)c1ccc(C(=O)Nc2ccc3c(c2)OCCO3)cc1	?	-5%	-6%	6.6µM*	38	20*
COc1cc(CCC(=O)N2CCN(c3ccc(N4CCOCC4)nn3)CC2)cc(OC)c1OC	7.4µM*	-4%	-14%	/	-11	-10
CCN(Cc1ccccc1)S(=O)(=O)c1cn(C)cn1	?	/	14%	-5%	-3	-5
Cc1cc(F)ccc1NC(=O)c1cc(S(=O)(=O)N2CCc3ccccc32)cn1C	10µM*	-4%	11%	?	1	1
COc1ccccc1NC(=O)CSc1nc2ccccc2c(=O)n1CCNC(C)=O	8.3µM*	0%	-20%	?	-25	-4
O=C(COC(=O)c1cccc(O)c1)Nc1ccc(S(=O)(=O)N2CCOCC2)cc1	0%	/	/	-5%	/	/
CCC(Cc1ccccc1)NS(=O)(=O)c1c(C)nc2scc(C)n2c1=O (stereo unspecified)	16%	/	4%	-3%	-11	-6
COc1cc(CN2CCC(C(=O)N3CCN(c4ccccc4F)CC3)CC2)ccc1O	-24%	-20%	2%	?	-11	-4
O=C(O)C(=Cc1ccc(-c2ccccc2)cc1)C(=O)O	/	/	-13%	/	/	/
Cc1nc2sccn2c(=O)c1Cl	-26%	4%	0%	-8%	-6	-2
Fc1ccc(Cn2c(SCc3ccc(F)c(F)c3)nnc2C(F)(F)F)cc1	18%	1%	-58%	52%	45*	14*
Cc1ccc(C(NC(=O)Nc2ccccn2)C(Cl)(Cl)Cl)cc1F (stereo unspecified)	13µM*	11%	-8%	?	24	-6
